# Reference: PubChem BioAssay
# Active and inactive are the calls of the source.
# Columns and labels:
# [1] = binders of probe aFSTL3 on microarray, primary screen, stem cell growth factor project, biochemical, small-molecule microarray, fluorescence 635/667 (AID 1064); details: higher = more signal;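 note: measures binding of the biotinylated anti-FSTL3 antibody to printed compounds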
# [2] = binders from COS7 lysate, DM2A8 probe, primary screen, torsin A project, cell lysate, small-molecule microarray, fluorescence 635/667 (AID 1065); details: higher = more signal, COS7 lysate expressing mutant human TOR1A
# [3] = binders of probe aFGF2 on microarray, primary screen, stem cell growth factor project, biochemical, small-molecule microarray, fluorescence 635/667 (AID 1067); details: higher = more signal;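 note: measures binding of biotinylated aFGF2 protein to printed compounds on slides; z-score merges feature fluorescence and signal-to-noise across triplicate slides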
# [4] = binders of probe aFGF10 on microarray, primary screen, stem cell growth factor project, biochemical, small-molecule microarray, fluorescence 635/667 (AID 1071); details: higher = more signal;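 note: score merges 667 nm spot intensity and signal to noise from triplicate slides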
# [5] = molecular target: Neurogenic locus notch homolog protein 2 (Homo sapiens) (UniProt Q04721); assay: Notch2 binders on small-molecule microarrays, primary screen, biochemical, small-molecule microarray, 635 nm fluorescence, stem cell growth factors (AID 1073); details: Notch2 binding, higher = more signal
# Neurogenic locus notch homolog protein 2 (Homo sapiens), sequence (Q04721 whole entry, looked up, canonical isoform): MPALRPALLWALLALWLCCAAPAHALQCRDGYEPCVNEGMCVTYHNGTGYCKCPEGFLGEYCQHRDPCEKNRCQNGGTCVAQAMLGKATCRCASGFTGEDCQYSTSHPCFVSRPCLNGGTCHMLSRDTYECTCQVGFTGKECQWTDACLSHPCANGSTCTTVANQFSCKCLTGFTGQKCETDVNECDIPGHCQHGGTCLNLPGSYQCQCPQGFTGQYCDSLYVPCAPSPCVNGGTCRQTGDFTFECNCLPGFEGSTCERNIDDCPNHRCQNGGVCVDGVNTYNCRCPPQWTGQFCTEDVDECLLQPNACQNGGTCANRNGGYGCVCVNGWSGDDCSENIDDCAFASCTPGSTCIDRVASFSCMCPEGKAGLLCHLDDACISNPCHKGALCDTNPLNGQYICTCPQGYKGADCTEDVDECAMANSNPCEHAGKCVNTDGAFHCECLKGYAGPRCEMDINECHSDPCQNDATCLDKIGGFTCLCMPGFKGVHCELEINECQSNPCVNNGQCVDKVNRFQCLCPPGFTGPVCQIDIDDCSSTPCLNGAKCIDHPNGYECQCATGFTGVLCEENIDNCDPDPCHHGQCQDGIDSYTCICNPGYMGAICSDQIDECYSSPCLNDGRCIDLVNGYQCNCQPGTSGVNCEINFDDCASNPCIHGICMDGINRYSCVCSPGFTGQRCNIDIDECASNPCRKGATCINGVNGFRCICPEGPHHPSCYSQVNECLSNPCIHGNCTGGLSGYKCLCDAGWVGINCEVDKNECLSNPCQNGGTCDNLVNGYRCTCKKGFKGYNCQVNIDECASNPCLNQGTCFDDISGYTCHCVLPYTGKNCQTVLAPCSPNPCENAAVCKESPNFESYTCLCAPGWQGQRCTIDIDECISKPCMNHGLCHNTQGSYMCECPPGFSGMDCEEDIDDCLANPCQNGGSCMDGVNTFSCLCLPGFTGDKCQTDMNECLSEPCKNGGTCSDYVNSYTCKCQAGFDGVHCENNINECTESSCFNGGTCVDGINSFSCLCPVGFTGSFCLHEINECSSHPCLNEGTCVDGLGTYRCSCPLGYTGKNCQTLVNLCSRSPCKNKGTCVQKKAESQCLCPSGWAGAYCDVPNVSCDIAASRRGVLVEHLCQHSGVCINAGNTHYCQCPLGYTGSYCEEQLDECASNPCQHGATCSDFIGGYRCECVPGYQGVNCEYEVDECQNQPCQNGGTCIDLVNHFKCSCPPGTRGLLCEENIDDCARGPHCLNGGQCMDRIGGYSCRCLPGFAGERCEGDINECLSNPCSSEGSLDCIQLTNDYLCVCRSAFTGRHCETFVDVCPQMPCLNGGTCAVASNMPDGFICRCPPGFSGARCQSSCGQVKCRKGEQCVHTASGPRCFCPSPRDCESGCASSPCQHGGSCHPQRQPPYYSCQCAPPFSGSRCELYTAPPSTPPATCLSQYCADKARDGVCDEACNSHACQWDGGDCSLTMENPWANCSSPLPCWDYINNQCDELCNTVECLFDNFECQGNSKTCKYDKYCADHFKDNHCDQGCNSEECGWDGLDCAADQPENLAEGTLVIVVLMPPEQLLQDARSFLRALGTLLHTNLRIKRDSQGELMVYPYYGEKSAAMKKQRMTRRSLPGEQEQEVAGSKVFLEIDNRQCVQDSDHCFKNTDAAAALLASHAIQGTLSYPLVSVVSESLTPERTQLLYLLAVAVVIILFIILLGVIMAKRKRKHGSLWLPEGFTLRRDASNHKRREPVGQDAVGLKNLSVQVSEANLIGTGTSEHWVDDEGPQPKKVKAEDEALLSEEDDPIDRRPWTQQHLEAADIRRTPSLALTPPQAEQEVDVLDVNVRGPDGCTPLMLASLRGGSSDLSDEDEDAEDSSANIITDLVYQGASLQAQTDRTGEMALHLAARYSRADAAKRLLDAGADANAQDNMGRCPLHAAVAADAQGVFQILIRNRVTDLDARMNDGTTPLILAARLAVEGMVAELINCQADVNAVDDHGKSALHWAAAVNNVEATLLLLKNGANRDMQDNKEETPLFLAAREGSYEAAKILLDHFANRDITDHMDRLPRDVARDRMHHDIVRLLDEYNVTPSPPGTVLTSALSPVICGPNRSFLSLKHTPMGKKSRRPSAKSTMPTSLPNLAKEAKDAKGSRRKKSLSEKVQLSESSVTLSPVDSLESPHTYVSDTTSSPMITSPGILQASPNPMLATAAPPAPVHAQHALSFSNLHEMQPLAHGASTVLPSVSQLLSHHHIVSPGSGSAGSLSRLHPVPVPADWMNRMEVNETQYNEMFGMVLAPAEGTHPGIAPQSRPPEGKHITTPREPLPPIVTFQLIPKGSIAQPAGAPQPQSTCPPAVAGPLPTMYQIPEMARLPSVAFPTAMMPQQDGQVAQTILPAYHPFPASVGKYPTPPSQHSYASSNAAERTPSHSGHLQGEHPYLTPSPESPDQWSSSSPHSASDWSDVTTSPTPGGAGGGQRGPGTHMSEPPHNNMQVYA
# [6] = molecular target: Pro-neuregulin-1, membrane-bound isoform (Homo sapiens) (UniProt Q02297); assay: NRG1 binders on small-molecule microarrays, primary screen, psychiatric disease protein project, biochemical, small-molecule microarray, fluorescence 635/667 (AID 1075); details: NRG1 binding, 635 nm fluorescence, higher = more signal;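 note: score combines 667 nm spot fluorescence with signal to noise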
# Pro-neuregulin-1, membrane-bound isoform (Homo sapiens), sequence (Q02297 whole entry, looked up, the tested form may be a part, canonical isoform): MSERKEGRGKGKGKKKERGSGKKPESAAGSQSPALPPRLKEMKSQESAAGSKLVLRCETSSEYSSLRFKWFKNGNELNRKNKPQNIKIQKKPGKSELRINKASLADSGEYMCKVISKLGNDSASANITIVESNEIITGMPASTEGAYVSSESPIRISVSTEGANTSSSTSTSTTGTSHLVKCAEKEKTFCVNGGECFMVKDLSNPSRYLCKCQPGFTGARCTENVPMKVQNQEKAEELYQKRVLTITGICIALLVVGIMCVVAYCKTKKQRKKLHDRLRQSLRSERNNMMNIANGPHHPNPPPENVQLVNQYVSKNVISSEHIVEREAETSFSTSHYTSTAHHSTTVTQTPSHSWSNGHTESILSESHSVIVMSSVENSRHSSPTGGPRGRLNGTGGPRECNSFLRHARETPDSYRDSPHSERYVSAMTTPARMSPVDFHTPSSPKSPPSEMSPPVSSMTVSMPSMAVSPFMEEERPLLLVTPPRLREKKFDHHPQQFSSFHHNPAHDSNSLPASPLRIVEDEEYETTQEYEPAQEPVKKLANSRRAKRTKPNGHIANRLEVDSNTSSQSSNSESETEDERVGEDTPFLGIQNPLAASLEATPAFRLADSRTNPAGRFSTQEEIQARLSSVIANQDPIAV
# [7] = test system: Neuregulin-1 EGF-like domain; assay: binders of neuregulin-1 EGF-like domain, primary screen, biochemical, small-molecule microarray, 635 nm fluorescence (AID 1081); details: small-molecule microarray binding, higher = more signal;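 note: binding of the protein to compounds printed on small-molecule microarray slides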
# [8] = FRG1 promoter luciferase signal modulators, primary screen, FRG1 inhibition for FSHD, cell-based, C2C12 myotubes, firefly/Renilla luciferase, luminescence (AID 1084); details: higher = more signal, called active from +8 up or from −8 down
# [9] = binders of probe aFST on microarray, primary screen, stem cell growth factor project, biochemical, small-molecule microarray, fluorescence 635/667 (AID 1086); details: higher = more signal;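 note: score merges 667 nm fluorescence with signal-to-noise of each printed compound spot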
# [10] = binders of probe aHhip on microarray, primary screen, stem cell growth factor project, biochemical, small-molecule microarray, fluorescence 635/667 (AID 1087); details: higher = more signal;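 note: score merges spot fluorescence at 667nm with spot signal to noise ratio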
Compound,composite z-score [1],composite z-score [2],composite z-score [3],composite z-score [4],composite z-score [5],composite z-score [6],composite z-score [7],z-score [8],composite z-score [9],composite z-score [10]
CC[C@@H]1C=C(C(=O)O)[C@H](c2ccc(C#N)cc2)N1S(=O)(=O)c1ccc(C)cc1,0.6,2.35,0.0865,1.09,0.905,1.25,1.3,0.281 (inactive),0.145,-0.134
C=CCC(OC(C)=O)[C@@H]1[C@@H](N(Cc2ccc(-c3ccccc3)cc2)C(=O)c2ccc(-c3ccccc3)cc2)c2cc(OCCCO)ccc2N1C(=O)c1ccc2ccccc2c1 (stereo not given in full),0.0946,0.107,-0.128,0.178,-0.443,-0.227,-0.896,0.807 (inactive),0.352,-0.353
CCOC(=O)C[C@H]1[C@H](OC(=O)Cc2ccc3c(c2)OCO3)[C@@H](NC(=O)c2ccc3ccccc3n2)c2cc(OCCCO)ccc2N1C(=O)c1ccc2ccccc2n1,-0.5,0.185,-0.103,1.03,0.568,0.54,1.01,-2.11 (inactive),0.37,0.171
N#Cc1ccc(NN2C(C(O)c3ccc(Br)cc3)C=CC3C(=O)N(c4ccccc4)C(=O)C32)cc1 (stereo not given),1.36,0.288,0.254,0.73,1.58,1.74,0.976,-2.87 (inactive),0.907,-0.182
CN1C(=O)C2C=CC(C(O)c3cccn3C)N(Nc3ccc([N+](=O)[O-])cc3[N+](=O)[O-])C2C1=O (stereo not given),0.108,-0.0125,0.157,0.162,1.05,0.392,0.828,0.351 (inactive),0.477,-0.0631
COC(=O)[C@@]1(Cc2ccccc2)[C@H]2c3cc(C(=O)N4CCCC4)n(CCc4ccccn4)c3C[C@H]2CN1C(=O)c1ccccc1,0.223,0.487,-0.177,0.283,1.33,2.09,1.35,2.95 (inactive),1.18,0.503
CC1CC/C=C\[C@H]2OC34C=CCN(C(C)(C)C)C(=O)[C@H]3N(CCCCCO)C(=O)[C@@H]4C2C(=O)O1 (stereo not given in full),-0.108,-0.688,-0.172,-0.817,-1.57,0.299,0.479,-0.0661 (inactive),-0.581,-0.261
CC(C)(C)OC(=O)COc1cccc(C(=O)CCN2CCOCC2)c1,1.39,0.262,-0.0741,-0.459,-0.742,0.359,0.187,1.57 (inactive),0.482,-0.243
C=CCNC(=O)[C@@H]1[C@H]2C(=O)O[C@H](c3ccccc3)[C@H](c3ccccc3)N2[C@H](c2ccc(OCCO)cc2)[C@@]12C(=O)N(C(=O)OCCOC)c1ccc(C#Cc3ccc(OC)cc3)cc12,-0.412,0.1,-0.126,0.0179,0.801,1.1,1.07,-0.309 (inactive),0.267,-0.0955
CC(C)NC(=O)[C@@]1(c2ccc([N+](=O)[O-])cc2)CC(=O)N(C2CCCCC2)[C@@H]1c1ccc(CO)cc1,-0.903,1.08,0.0584,0.817,0.261,1.69,1.35,-0.629 (inactive),-0.114,-0.172
CC1CC/C=C\[C@H]2OC34C=CCN(c5ccc6ccccc6c5)C(=O)[C@H]3N(CCCO)C(=O)[C@@H]4C2C(=O)O1 (stereo not given in full),0.932,-0.541,-0.188,-1.25,-0.746,1.19,-0.459,2.62 (inactive),-0.757,-0.19
C=CCC(OC(C)=O)[C@@H]1[C@@H](N(Cc2cccc3ccccc23)C(=O)Cc2ccc(F)cc2)c2cc(OCCCO)ccc2N1C(=O)c1ccc2ccccc2c1 (stereo not given in full),-0.0968,-0.0168,-0.0925,0.0597,-0.108,-0.398,-0.691,-1.72 (inactive),-0.0779,0.0722
CCCC=C(CCC)[C@@H](NC(=O)c1cccs1)c1ccc(C(=O)OC)cc1,2.23,0.392,0.905,1.1,0.592,0.028,0.648,0.874 (inactive),2.61,1.39
COCC(=C=CC[C@H](O)c1ccccc1OCCO)C[C@H](O)c1ccccn1,-0.109,-0.169,-0.128,0.4,-0.548,-0.409,0.0876,-0.996 (inactive),0.0547,-0.0994
O=C(NCCN1CCOCC1)[C@@H]1c2ccccc2C(=O)N(C2Cc3ccccc3C2)[C@H]1c1ccc(CO)cc1,0.704,0.0352,-0.163,-0.465,-0.168,0.855,1.25,-1.39 (inactive),-0.768,-0.173
O=C1[C@H]2C=C(I)[C@H](C[C@@H]2OCCOCCO)[C@@]12CO2,-0.444,0.97,-0.0877,0.454,0.67,-0.183,0.653,0.843 (inactive),-0.192,0.0722
CC1CC/C=C\[C@H]2OC34C=CCN(C(C)C)C(=O)[C@H]3N(CCO)C(=O)[C@@H]4C2C(=O)O1 (stereo not given in full),0.689,0.987,-0.159,-0.228,-1.19,1.08,1.23,0.0746 (inactive),-0.662,-0.134

Compound,composite z-score [1],composite z-score [2],composite z-score [3],composite z-score [4],composite z-score [5],composite z-score [6],composite z-score [7],z-score [8],composite z-score [9],composite z-score [10]
C=CCNC(=O)[C@@H]1[C@H]2C(=O)O[C@H](c3ccccc3)[C@H](c3ccccc3)N2[C@H](c2ccc(O)cc2)[C@@]12C(=O)N(C(=O)OCCOC)c1ccc(C#CC3=CCCCC3)cc12,-0.254,0.467,-0.021,0.512,0.761,1,1.17,0.816 (inactive),0.668,0.951
Oc1ccc2cc[n+](Cc3cc4c(cc3Br)OCO4)cc2c1,0.254,0.0899,-0.0148,-0.903,-1.69,-0.614,0.565,0.985 (inactive),-0.164,-0.236
CCCC=C(CCC)[C@@H](NC(=O)C(C)(C)C)c1ccc(C(=O)OC)cc1,0.488,-0.495,0.202,0.0431,1.45,0.992,0.883,-4.15 (inactive),1.26,-0.115
C=C(/C(=C/C[C@H](OC(=O)c1ccncc1)c1ccc(CO)o1)c1cnc2ccccc2c1)C(C)C,-0.418,0.0906,-0.0325,1.21,1.44,0.519,1.17,0.368 (inactive),0.106,0.0373
C=C(COC)C(=O)CC[C@@H](OC(C)=O)c1cccc(OCCO)c1,-0.0369,-0.489,-0.085,0.243,-0.0381,-0.372,0.691,-0.721 (inactive),-0.204,-0.249
C[C@@H]1NC(=O)[C@@H](Cc2ccccc2)NC(=O)[C@@]23C(=O)N[C@@H](Cc4ccccc4)C2[C@H](C)[C@@]2(C)O[C@H]2C3/C=C/C/C=C\CNC1=O (stereo not given in full),-0.285,1.13,-0.149,-0.211,-0.787,-0.235,0.305,-0.323 (inactive),-0.263,-0.249
C=CCC(OC(C)=O)[C@@H]1[C@@H](N(Cc2ccc(-c3cccc(C(F)(F)F)c3)o2)C(=O)c2ccc(-c3ccccc3)cc2)c2cc(OCCCO)ccc2N1C(=O)Cc1ccc2ccccc2c1 (stereo not given in full),-0.414,-0.732,-0.0454,-0.342,-0.753,-0.337,-0.0291,-0.0069 (inactive),1.09,0.0156
COc1cccc(C)c1NC(=O)O[C@H]1[C@H](OC(=O)Nc2ccc3c(c2)OCO3)[C@@H](OC(=O)Nc2ccc3c(c2)OCO3)[C@@H](OC)O[C@@H]1CO,-0.0021,0.893,0.121,1.07,1.65,-0.0548,1.07,6.28 (inactive),1.17,0.0243
CCOC(=O)C[C@H]1[C@H](OC(=O)Cc2ccc3c(c2)OCO3)[C@@H](NC(=O)C2CCCCC2)c2cc(OCCCO)ccc2N1C(=O)c1ccccc1,0.0113,-0.155,-0.112,0.117,0.0925,-0.127,0.65,-1.14 (inactive),-0.0611,-0.0994
COc1ccc(C#Cc2ccc3c(c2)[C@]2(C(=O)N3)[C@H](c3ccc(O)cc3)N3[C@H](c4ccccc4)[C@H](c4ccccc4)OC(=O)[C@H]3[C@@H]2C(=O)Nc2nc3ccccc3s2)cc1,-0.552,-0.133,-0.0242,0.534,1.6,1.69,1.36,1.33 (inactive),1.01,0.113
NCCCCCNC(=O)[C@@H]1C[C@@H]2C(=O)N[C@@H](CCCCN)C(=O)N2[C@@H]1c1ccc(O)cc1,0.266,0.726,-0.0213,0.491,1.39,2.02,1.29,1.08 (inactive),0.865,0.23
COC(=O)[C@@]1(Cc2ccc(F)cc2)[C@H]2c3cc(C(=O)N4CCCC4)n(CCc4c[nH]c5ccccc45)c3C[C@H]2CN1C(=O)c1ccccc1,0.484,0.246,0.0869,0.439,1.62,2.06,1.22,-2.21 (inactive),1.05,0.245
CCCN1C(=O)[C@@]2(Cc3ccccc31)N=C(c1ccc(OCCCO)cc1)O[C@H]2c1ccccc1,0.654,0.27,-0.0909,0.181,0.697,1.55,1.21,-1.35 (inactive),0.193,-0.0852
[N-]=[N+]=NCc1ccccc1[C@H]1OC(c2ccc(OCCCO)cc2)=N[C@@]1(Cc1ccccc1N=[N+]=[N-])C(=O)NCC(O)CO (stereo not given in full),-0.0235,0.651,0.0342,0.867,1.24,1.68,1.13,1.5 (inactive),1.43,-0.31
CCCNC(=O)[C@@]1(C)c2ccccc2C(=O)N(c2ccc(C)cn2)[C@H]1c1ccc(CO)cc1,0.294,0.0231,-0.0692,-0.281,0.0657,0.638,0.781,0.683 (inactive),-0.215,-0.219
CC(=O)NCCCC[C@@H]1NC(=O)[C@@H]2C[C@H](C(=O)NCCCCCN)[C@H](c3ccc(O)cc3)N2C1=O,0.95,1.25,0.088,0.864,0.702,0.995,1.43,0.604 (inactive),0.491,-0.334
CCOC(=O)C1=C[C@@H](C(C)C)N(S(=O)(=O)c2ccc(C)cc2)[C@H]1c1ccc(C(F)(F)F)cc1,-0.235,0.231,0.112,1.05,1.67,0.497,1.22,-2.54 (inactive),1.69,0.0873
